PostGolgi ctrl – growth of the yeast control strain, post-Golgi counter-screen. efflux-deficient yeast background strain, growth absorbance A615, 16 h. inhibition, % at 10 µM. 5% of 98,000 active. AID 738
CYP2C19 inh – human CYP2C19 inhibition. P33261. CYP2C19 Supersomes, luciferin-H EGE luminescence, 30 min. inhibition, % at 5 µM. 21% of 96,000 active;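 active = CYP2C19 inhibition above a set limit at 5 µM in the primary screen, cut at about 50% in these data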;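 also: plate controls were negative control wells for no effect and 2.5 mM tranylcypromine positive control for full effect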
Target sequence (P33261 whole entry, looked up): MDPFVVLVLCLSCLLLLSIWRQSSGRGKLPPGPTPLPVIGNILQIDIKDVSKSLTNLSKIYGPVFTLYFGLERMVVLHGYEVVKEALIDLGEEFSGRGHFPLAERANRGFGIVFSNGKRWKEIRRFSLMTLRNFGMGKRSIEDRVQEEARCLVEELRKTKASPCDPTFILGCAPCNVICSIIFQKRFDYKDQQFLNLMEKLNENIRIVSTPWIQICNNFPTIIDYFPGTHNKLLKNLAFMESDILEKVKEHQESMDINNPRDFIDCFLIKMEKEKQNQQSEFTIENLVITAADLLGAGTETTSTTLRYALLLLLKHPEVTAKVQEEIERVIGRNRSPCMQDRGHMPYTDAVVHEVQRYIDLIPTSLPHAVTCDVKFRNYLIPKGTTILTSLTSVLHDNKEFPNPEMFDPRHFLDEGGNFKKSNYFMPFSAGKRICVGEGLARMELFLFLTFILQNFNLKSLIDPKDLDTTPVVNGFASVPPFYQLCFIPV
CYP2C19 act – increases human CYP2C19 enzyme activity. 96,000 tested, under 10 active. recombinant CYP2C19, luciferin-H EGE luminescence; hits give high values; 0 = fully inhibited enzyme, 1 = untreated enzyme. activation factor at 5 µM. P33261. AID 1025;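 active = activation factor of at least 2 at 5 µM in the primary screen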;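 also: 0 = wells with 2.5 mM tranylcypromine and 1 = vehicle-only wells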
PostGolgi yeast – growth inhibition of a yeast mutant, post-Golgi transport screen; 0.9% of 98,000 active; inhibition, % at 10 µM; post-Golgi transport phenotypic cell assay;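 also: yeast cells grown in 1536-well plates; yeast grown about 18 h at 30C before absorbance read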
CYP2C9 inh – human CYP2C9 inhibition; CYP2C9 Supersomes, luciferin-H conversion, luminescence; inhibition, % at 5 µM; 20% of 96,000 active; AID 777;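 active = blocking of liver enzyme CYP2C9 beyond about 50% at 5 µM, limit read from the data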
CYP2C9 act – CYP2C9 (human) activation. P11712. recombinant CYP2C9, luciferin-H conversion, luminescence; hits give high values; factor 1 = untreated enzyme, 0 = blocked. activation factor at 5 µM. 1.4% of 96,000 active. AID 1024;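 active = activation factor of 2 or more for CYP2C9 at a 5 µM dose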;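 also: 0 = sulfaphenazole-blocked wells and 1 = vehicle-only wells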
Starred values were filed as active, the others as inactive; . = no result given. Compounds with a hit are over-represented: about 32% of the library has one in this group of screens. Rule as the data show it, unless noted: active = inhibition above about 30%; inactive = the rest.

SMILES | PostGolgi ctrl | CYP2C19 inh | CYP2C19 act | PostGolgi yeast | CYP2C9 inh | CYP2C9 act
Cc1ccc(-c2nnc(-c3ccc(NC(=O)c4ccco4)cc3)o2)cc1 | 5.1 | 66.6* | 0.3 | -3.5 | 79.1* | 0.2
COC(=O)c1cc(O)c(OCc2ccccc2)c(O)c1 | 3.2 | 95.0* | 0.1 | -4.0 | 91.4* | 0.1
CN=C1SC(CC(=O)Nc2sc(C)c(C)c2C(=O)OC)C(=O)N1C (stereo not given) | -2.0 | 48.0 | 0.5 | 3.5 | 57.6* | 0.4
CC1CCCN(c2ccc(/C=C(\C#N)c3nn(-c4ccccc4)c(N)c3C#N)cc2[N+](=O)[O-])C1 (stereo not given) | -0.1 | 35.3 | 0.6 | 13.8 | 80.1* | 0.2
O=C1c2ccccc2C(=O)C1c1ccncc1 | -2.9 | 48.7 | 0.5 | -3.9 | 91.4* | 0.1
O=C(NCCCN1CCCC1=O)c1ccc(Cl)c(NS(=O)(=O)c2ccc(F)cc2)c1 | 7.3 | -7.0 | 1.1 | 22.1 | 21.5 | 0.8
Cc1nnc(Sc2cc(C(=O)NCc3ccco3)c3ccccc3n2)s1 | 8.0 | 6.6 | 0.9 | 9.6 | 16.1 | 0.8
CCc1ccc(-c2cc(C(F)(F)F)n3nc(C(=O)Nc4cnn(Cc5ccc(C)cc5)c4)cc3n2)s1 | -7.8 | 11.9 | 0.9 | -9.8 | 32.8 | 0.7
COc1ccc(-c2ccc(SCC(=O)NCc3ccco3)nn2)cc1 | -1.8 | 12.5 | 0.9 | 8.0 | 17.9 | 0.8
COC(=O)Nc1ccc(S(=O)(=O)N2CCN(c3ccc(F)cc3)CC2)cc1 | 38.3* | -5.6 | 1.1 | -9.4 | -1.8 | 1
COc1cccc(C2=Nn3c(nnc3-c3ccccc3O)SC2)c1 | 7.0 | 42.7 | 0.6 | 9.7 | 69.1* | 0.3
CCSc1nnc(NC(=O)C(Cc2ccccc2)n2cccc2)s1 (stereo not given) | 9.7 | -17.6 | 1.2 | -0.8 | -30.0 | 1.3
CC1CCN(S(=O)(=O)c2cccc(-c3cn4cc(Cl)ccc4n3)c2)CC1 | 22.5 | 46.2 | 0.5 | -3.9 | 61.3* | 0.4
COC(=O)c1cc(C#N)c(NCc2ccccc2)nc1C | 9.9 | 11.2 | 0.9 | 0.8 | 3.8 | 1
CC(=O)/C(C#N)=C1\NC(=O)C(Cc2ccc(C)c(C)c2)S1 (stereo not given) | -0.3 | -5.4 | 1.1 | -2.8 | 94.4* | 0.1
O=C(CN1C(=O)C2CC=CCC2C1=O)Nc1nnc(SCc2ccc(F)cc2)s1 (stereo not given) | 1.5 | -2.3 | 1 | 13.0 | -15.9 | 1.2
OC(c1ccc(Cl)cc1Cl)C(Cc1cccnc1)n1cncn1 (stereo not given) | 11.3 | 86.4* | 0.1 | 44.8* | 8.9 | 0.9
O=C(CSc1ccc2c(c1)OCCO2)Nc1ncc(Cl)cc1Cl | 7.9 | 75.8* | 0.2 | 1.2 | 82.5* | 0.2
O=C(c1ccccc1OCc1ccccc1Br)N1CCN(c2ncccn2)CC1 | 18.7 | 97.1* | 0 | 16.5 | 98.9* | 0
Cc1sc2ncnc(SCC(=O)c3ccc(Cl)s3)c2c1C | 2.0 | 15.2 | 0.8 | -0.9 | 15.9 | 0.8
Cc1nn(-c2ccccc2)c(OC(=O)c2cccs2)c1S(=O)(=O)c1ccccc1 | 7.5 | 61.5* | 0.4 | -3.2 | 79.9* | 0.2
COc1ccc(-c2c(C)nn(-c3ccccc3)c2N)cc1 | 38.0* | 16.6 | 0.8 | 1.2 | -5.3 | 1.1
CS(=O)(=O)N1CCN(C(=O)c2cccnc2)CC1 | 35.2* | 4.3 | 1 | 0.5 | -2.2 | 1
COc1ccccc1C(=O)Nc1c2c(nn1-c1cccc(C)c1C)CS(=O)C2 (stereo not given) | 3.7 | 39.5 | 0.6 | -3.6 | 26.4 | 0.7
Cc1ccc(S(=O)(=O)N2CCC(C(=O)Nc3ccc4c(c3)COC4=O)CC2)cc1 | 3.9 | -9.3 | 1.1 | -5.0 | -37.2 | 1.4
Cc1ccc(Cl)cc1NC(=O)COC(=O)CC1CC2CCC1C2 (stereo not given) | -1.0 | 23.6 | 0.8 | 19.4 | -17.2 | 1.2
CCCCN(C(=O)c1ccco1)c1nnc(-c2cc(OC)c(OC)c(OC)c2)s1 | -4.3 | 15.3 | 0.8 | -6.0 | -16.0 | 1.2
COc1ccc(CC(=O)NC(CC(=O)O)c2ccc(OC)cc2)cc1 (stereo not given) | -2.9 | -14.4 | 1.1 | -0.5 | -5.2 | 1.1
Oc1ccc(C2Nc3cccc4cccc(c34)N2)c(O)c1 | 10.2 | 66.4* | 0.3 | 2.9 | . | .
CCOC(=O)C1CCN(C(=O)CS(=O)Cc2nc(-c3ccc(C)cc3)oc2C)CC1 (stereo not given) | -0.6 | 39.7 | 0.6 | -0.5 | 66.9* | 0.3
